# Only some compounds are listed: those with a hit (about 4.3% of all), similar ones and a draw of the others.
# sPLA2-III inh: Inhibits HGIII-sPLA2 liposome hydrolysis, primary screen; Q9NZ20; QFRET BODIPY PC-A2 liposome hydrolysis, fluorescence; inhibition, % at 12.2 µM; 0.56% of 370,000 active; AID 743126;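 active = inhibition above mean plus 3 SD of compounds lying within the high and low control bounds, cut at about 19% in these data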
# GRIN3A LBD mod: NR3A (human) ligand-binding domain modulation. NR3A LBD differential scanning fluorimetry, Tm shift; 0% = protein alone, 100% = glycine-bound protein. 2.5% of 340,000 active. Tm shift relative to glycine control, % at 25 µM. AID 1259313;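 active = melting temperature shift of at least 10% of the positive control shift, at one fixed dose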
# ADAM17 inh: inhibitors of human ADAM17. P78536. recombinant ADAM17, EDANS/DABCYL FRET peptide cleavage. inhibition, % at 6.95 µM. 0.83% of 370,000 active. AID 720648;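 active = inhibition above the mean of compounds lying between control limits plus 3 SD, set per campaign, cut at about 8.5% in these data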
# Target sequence (P78536 215-824 limits assumed): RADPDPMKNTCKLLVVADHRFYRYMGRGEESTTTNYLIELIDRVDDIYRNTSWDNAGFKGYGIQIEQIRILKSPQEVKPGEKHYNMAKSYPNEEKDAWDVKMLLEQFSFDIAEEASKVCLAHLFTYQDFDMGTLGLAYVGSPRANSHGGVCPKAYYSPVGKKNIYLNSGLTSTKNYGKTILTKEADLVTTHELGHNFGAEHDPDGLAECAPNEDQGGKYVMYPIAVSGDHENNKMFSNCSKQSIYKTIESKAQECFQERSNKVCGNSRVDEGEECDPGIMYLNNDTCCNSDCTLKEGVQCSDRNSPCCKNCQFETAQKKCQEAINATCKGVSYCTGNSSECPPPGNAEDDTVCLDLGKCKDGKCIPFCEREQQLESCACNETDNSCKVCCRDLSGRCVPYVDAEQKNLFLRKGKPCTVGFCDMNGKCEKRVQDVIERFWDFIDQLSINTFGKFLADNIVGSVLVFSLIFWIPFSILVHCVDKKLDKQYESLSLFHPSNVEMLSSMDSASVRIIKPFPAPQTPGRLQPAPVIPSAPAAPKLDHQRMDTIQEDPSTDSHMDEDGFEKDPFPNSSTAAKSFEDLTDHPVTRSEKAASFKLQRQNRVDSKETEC
# FAS TE block: inhibitors of human fatty acid synthase thioesterase domain. inhibition, % at 15 µM. AID 602261. P49327. 0.67% of 360,000 active. recombinant FAS-TE, OMFH fluorogenic substrate, fluorescence endpoint;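 active = compounds whose normalised, plate-corrected inhibition of enzyme fluorescence in the single-dose primary screen is 50% or more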
# ADAM10 inh: inhibits human ADAM10 | 0.62% of 370,000 active | recombinant ADAM10, EDANS/DABCYL FRET peptide cleavage, 3 h | inhibition, % at 7 µM;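 active = inhibition above a per-campaign cutoff equal to the mean of compounds falling between control-based bounds plus 3 SD, cut at about 20% in these data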
# A number is an active result; 0 = inactive; - = not tested or not shown.
SMILES,sPLA2-III inh,GRIN3A LBD mod,ADAM17 inh,FAS TE block,ADAM10 inh
CC1(C)Nc2ccccc2C(=O)N1c1ccc(Br)cc1,0,13,0,0,0
CCOC(=O)c1sc(NC(=O)c2sccc2C)cc1C,0,11.0,0,0,0
O=C(Nc1ccc(Br)c(Cl)c1)c1ccco1,0,0,0,0,0
O=C(Nc1ccccc1)c1oc2ccccc2c1NC(=O)C1CC1,0,13.3,0,0,0
C[C@@H]1/C=C/CC(=O)N[C@H](c2ccc3ccccc3c2)[C@H](C)/C=C/CC(=O)N[C@@H]1c1ccc2ccccc2c1,0,-,0,-,0
O=C(C1=NN(c2ccccc2)C2C(=O)N(c3ccc(Cl)cc3)C(=O)C12)c1ccccc1 (configuration not stated),0,0,0,0,0
Cc1ccccc1NC(=O)OCCCN1C(=O)CCC12CCC(C)CC2 (configuration not stated),0,-,0,-,0
CCC(=O)Nc1nc(C)c(-c2csc(Nc3ccccn3)n2)s1,0,25,0,0,0
COC(=O)[C@]12CCCCC=C1N(Cc1ccc(OC)cc1)C(=O)[C@@H]2CC(=O)NCCc1ccccc1OC,0,-,0,-,0
O=C(Nc1cccc([N+](=O)[O-])c1)NC1CCCCN(Cc2cccc(Cl)c2)C1=O (configuration not stated),0,-,0,-,0
CC1=C2NC(N)=[N+](CC3CC3)C(Cc3ccccc3)[C@@H]2n2c(=O)n(-c3ccccc3)c(=O)n2C1 (some centres not stated),0,-,0,-,0
O=C(Nc1ccc(Cl)c(Cl)c1)Oc1ccc(NC(=O)c2ccco2)cc1,0,27,0,0,0
Cc1ccc(NC(=O)c2ccc(S(=O)(=O)N3CCCC3)cc2)cc1,0,16,0,0,0
CCOc1ccc(NC(=S)NC23CN4CN(CN(C4)C2)C3)cc1,0,0,0,0,0
COc1ccccc1NC(=O)c1ccc(NC(=O)COC(=O)C2(C)CC2(Cl)Cl)cc1 (configuration not stated),0,25,0,0,0
CCC(=O)Nc1nc2ccc(NC(C)=O)cc2s1,0,0,0,0,0
CC(C)N1CCCCC(NC(=O)c2ccc(Cl)cc2Cl)C1=O (configuration not stated),0,-,0,-,0
O=c1[nH]c(/C=C2\C=Nc3ccccc32)c(O)n1Cc1ccccc1F,0,10,0,0,0
COCCCNC(=O)c1oc(=O)c2ccccc2c1-c1ccc(C)cc1,0,-,0,-,0
CN(C)c1ccc(C=C2C=C(c3ccccc3)OC2=O)cc1,0,-,0,0,0
COc1ccccc1Cc1c(-c2ccc(F)cc2)nc2c3ccccc3ccn12,0,-,0,-,0
COc1ccccc1C(=O)NNC(=O)CCC(=O)NCc1ccccc1,0,12,0,0,0
COc1cc(OC)c(C(=O)NNC(=O)CN(C)S(=O)(=O)c2ccc(Cl)cc2)cc1OC,0,35,0,0,0
COc1cc(/C=N/n2cnc3c(sc4nc(C)cc(C)c43)c2=O)ccc1O,-,26,-,-,-
COc1cc(NC(=O)c2cc3cccc(OC)c3o2)cc(C(=O)Nc2cccc(C(F)(F)F)c2)c1,0,11.7,0,0,0
SMILES,sPLA2-III inh,GRIN3A LBD mod,ADAM17 inh,FAS TE block,ADAM10 inh
C(=CCSc1ccccn1)CSc1ccccn1,0,-,0,-,0
O=C(O)CN1C(=O)/C(=C\C(Br)=C\c2ccccc2)SC1=S,0,13.3,0,0,0
COc1ccccc1CN1Cc2ccccc2Oc2ccccc2S1(=O)=O,0,-,0,-,0
Oc1ccc(-c2csc(Nc3ccccn3)n2)cc1O,0,33,0,0,0
O=C(Nc1ccc(F)cc1)c1cccc(N2C(=O)C3C4C=CC(C4)C3C2=O)c1 (configuration not stated),0,17.6,0,0,0
O=C(Nc1ccc(S(=O)(=O)N2CCCc3ccccc32)cc1)C1CCCO1 (configuration not stated),-,11.1,-,0,-
COc1cccc(/C=N/Nc2nc(Nc3ccc([N+](=O)[O-])cc3)nc(N3CCCC3)n2)c1O,0,23,0,0,0
O=C(NCCc1ccccc1)OCc1cn(-c2cccc(F)c2F)nn1,0,-,0,-,0
Fc1ccc(C(CCNCc2cccs2)c2ccco2)cc1 (configuration not stated),0,0,0,0,0

# From PubChem BioAssay
